Experimental data as given in ChEMBL document CHEMBL1857833, “Screening and optimization of specific chemical series against human African Trypanosomiasis (HAT)”.
Among all 4,400 compounds or so, about 390 (8.9%) showed an effect of 50% or more. For the sample, strong results were picked, then their nearest neighbours and some compounds at random.

test system: Trypanosoma brucei; assay: DNDI: Inhibition of Human African Trypanosomiasis, SBRI 427, in vitro at 2 ug.mL-1; format: functional

SMILES	% inhibition [%]
COc1ccccc1CN/C(=N\O)c1ccc(C)nc1Oc1ccc(F)c(Cl)c1	11
COc1cc(C)ccc1Oc1nc(C)ccc1/C(=N/O)N1CCCC1	13
O/N=C(/c1ccnc(Oc2cccc3cnccc23)c1)N1CCN(c2ccccc2)CC1	7
COC(=O)C1CCN(/C(=N\O)c2cccnc2OCC(C)C)CC1	5
COc1ccc(Oc2nc(C)ccc2/C(=N/O)N2CCCC2C)cc1 (centres undefined)	-10
CCOc1ccccc1-c1nc(CNCc2cc(OC)c(OC)c(OC)c2)co1	8
COc1ccc(Oc2ncccc2/C(=N/O)N2CCN(C3CCCC3)CC2)cc1	-12
c1csc(-c2nc(CNC34C[C@H]5C[C@@H](C3)C[C@@H](C4)C5)co2)c1	25
COc1ccc(Oc2nc(C)ccc2/C(=N/O)NCc2cc(F)ccc2F)cc1	15
CCC(CC)N/C(=N\O)c1ccc(C)nc1Oc1cc(C)cc(C(C)C)c1	15
COCC(C)N/C(=N\O)c1ccnc(Oc2cccc(C(C)C)c2)c1 (centres undefined)	71
NCCc1cn(Cc2coc(-c3ccccc3Br)n2)cn1	-5
COc1ccc(CN/C(=N\O)c2cccnc2Oc2ccc(C)c3c2CCC3)cc1	9
Oc1ccc(-c2nc(CNC3CCN(Cc4ccccc4)C3)co2)cc1 (centres undefined)	33
O/N=C(\NCC1CCCO1)c1cccnc1Oc1c(F)c(F)cc(F)c1F (centres undefined)	1
Cc1ccc(-c2nc(CN3CCN(c4ccc(F)cc4)CC3)co2)cc1	0
CN(CCc1ccccn1)Cc1coc(-c2ccc(Cl)cc2Cl)n1	-26
CN(Cc1coc(-c2ccc(O)cc2)n1)C(c1ccccc1)c1ccccc1	-30
COc1cc2c(cc1OC)C(C(C)C)N(Cc1coc(-c3ccccc3Cl)n1)CC2 (centres undefined)	3
O/N=C(/c1ccnc(Oc2ccc(F)c(Cl)c2)c1)N1CCN(c2ccccc2)CC1	58

SMILES	% inhibition [%]
CCCN(Cc1coc(-c2cccc(F)c2)n1)CC1CC1	17
O=C(C1CCCO1)N1CCN(Cc2coc(-c3ccc(C(F)(F)F)cc3)n2)CC1 (centres undefined)	4
CC(C)COc1ncccc1/C(=N/O)Nc1ccc(C(C)C)cc1	2
C=C(C)CN(CC)Cc1coc(-c2cccc3ccccc23)n1	-7
CCc1ccc(Oc2ccc(/C(=N/O)N3CCSCC3)cn2)cc1	16
Cc1ccccc1-c1nc(CN(C)Cc2ccccc2)co1	-2
O/N=C(\NC1CCCCC1)c1ccc(Oc2ccc3ccccc3c2)nc1	77
Cc1ccccc1-c1nc(CN(C)C2CCN(C)CC2)co1	28
CC1CC(N/C(=N\O)c2cccnc2Oc2ccc(C(C)C)cc2)CC(C)(C)C1 (centres undefined)	98
Cc1ccc(/C(=N/O)N(C)C2CCN(C)CC2)c(Oc2cccnc2)n1	9
O/N=C(\NCC1CCCO1)c1ccc(Oc2cc(Cl)ccc2Cl)nc1 (centres undefined)	34
CSc1ccc(Oc2cc(/C(=N/O)NCC3CCCO3)ccn2)cc1 (centres undefined)	6
Cc1ccc(/C(=N/O)NCc2ccccc2C)c(Oc2cc(Cl)ccc2Cl)n1	18
Cc1ccc(-c2nc(CNC(C)(C)CC(C)(C)C)co2)cc1	19
O/N=C(\Nc1ccon1)c1ccc(Oc2cccc3cccnc23)nc1	13
Fc1ccc(-c2nc(CNCC(c3ccccc3)c3ccccc3)co2)cc1	-33
CC(C)COc1ncccc1/C(=N/O)NC1CCN(Cc2ccccc2)C1 (centres undefined)	-2
C[C@@H]1C(NCc2coc(-c3cccc(F)c3)n2)C[C@H]2C[C@@H]1C2(C)C (some centres undefined)	90
CN(/C(=N\O)c1cccnc1OCc1ccccc1F)c1ccccc1	98
Cc1ccc(/C(=N/O)NCc2ccccn2)c(OCc2ccccn2)n1	-11

SMILES	% inhibition [%]
CCN(Cc1coc(-c2ccccc2Cl)n1)c1ccc(C)cc1	-3
CCOc1ccc(Oc2cc(/C(=N/O)N3CCC4CCCCC4C3)ccn2)cc1 (centres undefined)	16
COCCN/C(=N\O)c1ccc(C)nc1Oc1ccc(SC)c(C)c1	98
CSc1ccc(Oc2ccc(/C(=N/O)NCc3ccccc3F)cn2)cc1	95
O/N=C(\NCc1ccncc1)c1ccc(Oc2ccc(Cl)cc2)nc1	-11
Cc1cc(C)cc(Oc2ccc(/C(=N/O)NCC(C)(C)C)cn2)c1	98
COc1cc(C)ccc1Oc1nc(C)ccc1/C(=N/O)NCc1c(F)cccc1F	95
Cc1ccc(Oc2nc(C)ccc2/C(=N/O)NCCN2CCCCC2)c(C)c1	0
C=CCc1ccc(Oc2ncccc2/C(N)=N/O)c(OC)c1	18
CCCN/C(=N\O)c1cccnc1Oc1ccccc1OCc1ccccc1	-7
Brc1ccc(-c2nc(CNC34C[C@H]5C[C@@H](C3)C[C@@H](C4)C5)co2)cc1	62
CC(C)c1cccc(Oc2cc(/C(=N/O)N3CCN(c4ccccc4)CC3)ccn2)c1	86
COc1cccc(OC)c1CNCc1coc(-c2ccc(Br)cc2)n1	7
O/N=C(\NCC1CCCCC1)c1ccc(Oc2ccc(-n3ccnc3)cc2)nc1	78
COc1ccc(Oc2nc(C)ccc2/C(=N/O)NC2CCC2)cc1	-19
Fc1cccc(-c2nc(CNC3CCc4ccccc43)co2)c1 (centres undefined)	13
Cc1ccc(C)c(N2CCN(Cc3coc(-c4ccc(OC(F)(F)F)cc4)n3)CC2)c1	33
Cc1ccc(/C(=N/O)NCCN2CCOCC2)c(Oc2cccc3ccccc23)n1	-6
CCOc1ccc(-c2nc(CNCc3ccc(OC)cc3OC)co2)cc1	-17
